Screening results: PubChem, National Center for Advancing Translational Sciences (NCATS)
AMA1-RON2 inh: AMA1-RON2 (P. falciparum) interaction inhibition; AlphaScreen AMA1-biotinylated RON2 peptide binding; Potency, µM (highest dose often 58.2 µM), most hits filed as inhibitors; hit rate 0.2% among 360,000; note: nearly all actives have a fitted effect of over 45% in size
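AMA1 (3D7) with his tag at 25 nM final met compounds first, then biotinylated RON2 peptide at 25 nM; detection used donor plus acceptor beads, 10 µg/mL apiece, read by AlphaScreen after 30 min at room temperature.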
SARS PLpro yeast-1: SARS-CoV PLP inhibition in yeast; S. cerevisiae expressing SARS-CoV PLpro, growth rescue; Potency, µM (titrated, usually from 32.9 µM), actives largely listed as activators; hit rate 0.19% among 330,000; AID 485353; calls by dose curve; note: nearly all actives have a fitted effect of over 55% in size
Pf growth 96h: inhibits malaria parasite growth, 96 h. P. falciparum luciferase reporter growth, 96 h. Potency, µM (highest dose often 28.7 µM), most hits filed as inhibitors. hit rate 6.9% among 320,000
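Compounds incubated with erythrocytes infected by luciferase-expressing P. falciparum (2% hematocrit, 0.05% parasitemia final) for 96 hours, 37 C in 5% CO2. Growth inhibition scored as decreased luciferase luminescence.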
Pf growth 48h: inhibits P. falciparum growth in the first generation, 48 h. P. falciparum luciferase growth in erythrocytes, 48 h. Potency, µM (titrated, usually from 28.7 µM), usual class: inhibitors. hit rate 5.9% among 310,000
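Parasite viability was followed by luminescence of a genomically integrated firefly luciferase. Cultures held 0.1% parasitemia at 2% hematocrit (final), incubated under 5% CO2 at 37 C.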
SARS PLpro yeast-2: Inhibits SARS-CoV PLP in yeast, hit validation. calls only. hit rate 19% among 1,000. yeast expressing SARS-CoV PLpro, growth phenotype rescue. AID 652038. shares compounds with SARS PLpro yeast-1; call rule not given here
Large screens that a line does not name were inactive (follow-up assays come after a bar, where shown). In the library only some 9.4% were active in any assay of this set; here they are far more common. Unless noted, calls come from the whole dose curve; as a rule, active = well fitted curve in the direction sought with a large enough effect; inconclusive = small, poorly fitted or top-dose-only effect, or another doubt; inactive = no such curve, though single readings can be large; an effect the other way counts as inactive or inconclusive.

C/C(=N/NC(=O)c1cccs1)c1cccs1	none
O=C(Nc1nc(-c2ccccn2)cs1)C1COc2ccccc2O1 (stereo unspecified)	SARS PLpro yeast-1 inconclusive, Pf growth 96h 0.37µM, Pf growth 48h 8.3µM | SARS PLpro yeast-2 active
O=C(NC1CCCCC1)C(c1ccco1)N(Cc1cccnc1)C(=O)C1COc2ccccc2O1 (stereo unspecified)	SARS PLpro yeast-1 inconclusive, Pf growth 48h inconclusive | SARS PLpro yeast-2 inactive
N#Cc1ccc(Oc2ccc(-c3cnc4ccccc4n3)cc2)cc1C#N	SARS PLpro yeast-1 2µM | SARS PLpro yeast-2 active
O=C(NC(=S)Nc1ccccc1N1CCOCC1)c1cccs1	none
Cc1ccc(S(=O)(=O)N2[C@@H](c3ccccc3F)C(C(=O)O)=CC[C@H]2c2cccc(C)c2)cc1	Pf growth 48h inconclusive
N#Cc1nc(Cc2ccccc2)oc1NCc1ccccc1	none
CCN(c1cccc(C)c1)S(=O)(=O)c1cccc(C(=O)O)c1	SARS PLpro yeast-1 inconclusive (no result: Pf growth 48h) | SARS PLpro yeast-2 inactive
CCc1ccc(NC(=O)CSc2nc(=O)n(CCCN3CCOCC3)c3c2CCCC3)cc1	Pf growth 96h inconclusive, Pf growth 48h 9.3µM
CCOc1ccc(/C=N/Nc2nc(N3CCCC3)nc(N3CCCC3)n2)cc1OC	Pf growth 96h inconclusive, Pf growth 48h 10µM
O=C(O)c1ccc(NC(=O)c2ccc(COc3ccccc3)o2)cc1	none
COc1ccc(CCNC(=S)Nc2cccc(C)c2)cc1	none
CC(CO)NS(=O)(=O)c1cccc(Cl)c1F (stereo unspecified)	none (no result: SARS PLpro yeast-1, Pf growth 96h, Pf growth 48h)
Cc1ccc2c(c1)N(C(=O)CCC(=O)NC1CCN(Cc3ccccc3)CC1)CC(C)O2 (stereo unspecified)	SARS PLpro yeast-1 inconclusive | SARS PLpro yeast-2 inactive
COc1ccc2nc(N3CCCCC3)c(C#N)cc2c1	Pf growth 48h inconclusive
O=C(CSc1nc2ccc(Nc3nc(N4CCOCC4)nc(N4CCOCC4)n3)cc2s1)Nc1ccccc1F	Pf growth 96h 10µM, Pf growth 48h inconclusive
COCCNC(=S)N/N=C/c1ccc(OCc2ccc(C(=O)OC)cc2)c(OC)c1	none
COc1cccc(-n2ccn(CC(=O)NCCc3ccccc3)c(=O)c2=O)c1	Pf growth 96h inconclusive
O=[N+]([O-])c1ncccc1Oc1nc(-c2cccnc2)nc2ccccc12	Pf growth 48h inconclusive
O=C(CSc1nc2ccccc2c(=O)n1Cc1ccco1)N1CCCCCC1	Pf growth 48h 5.22µM
COc1ccc(CCN2CC(C(=O)NCc3ccon3)CCC2=O)cc1 (stereo unspecified)	none (no result: SARS PLpro yeast-1, Pf growth 96h, Pf growth 48h)
C[C@H](CO)N1C[C@H](C)[C@@H](CN(C)C(=O)Nc2ccccc2)Oc2c(NC(=O)NC3CCCCC3)cccc2C1=O	SARS PLpro yeast-1 inconclusive (no result: Pf growth 96h, Pf growth 48h) | SARS PLpro yeast-2 inactive
C#CC1(O)C=CC2C3CCC4=CC(=O)CCC4C3CCC21CC (stereo unspecified)	Pf growth 96h 8.49µM, Pf growth 48h inconclusive
COc1ccc2c3n([n+]([O-])c2c1)CCN=C3c1ccc(Cl)cc1	SARS PLpro yeast-1 inconclusive | SARS PLpro yeast-2 inactive
COc1cc(S(=O)(=O)N2CCN(C(=O)c3ccco3)CC2)c(OC)cc1C	none
C/C(=C\C(=O)c1ccc(C)o1)Nc1ccc2c(c1)OCO2	SARS PLpro yeast-1 inconclusive | SARS PLpro yeast-2 inactive
Cc1cc(C)cc(NC(=O)N2CCC(NC(=O)c3ccccc3C)CC2)c1	none
Cc1nc(C(=O)NCc2ccccc2)sc1C1(C)CC(c2ccccc2)=NO1 (stereo unspecified)	Pf growth 96h inconclusive, Pf growth 48h inconclusive
COc1ccc(S(=O)(=O)Nc2cccc3c2O[C@H](CN(C)Cc2ccc(Cl)c(Cl)c2)[C@@H](C)CN([C@H](C)CO)C3=O)cc1	SARS PLpro yeast-1 inconclusive (no result: Pf growth 96h, Pf growth 48h) | SARS PLpro yeast-2 inconclusive
Cc1ccc(S(=O)(=O)N2CCCC(N3CCOCC3)C2)cc1Cl (stereo unspecified)	none
COc1cc(NC(=O)Cn2c(C)cc3ccccc3c2=O)cc(OC)c1OC	SARS PLpro yeast-1 13µM | SARS PLpro yeast-2 inactive
CC(=O)N1CCN(C(=O)c2ccc(C(=O)c3ccccc3)cc2)CC1	none
CCCCN(c1ccccc1)S(=O)(=O)c1cccc(C(=O)O)c1	Pf growth 48h inconclusive
COC(=O)Cn1c(=O)c2c(nc3n2CC(C)CN3CCc2ccccc2)n(C)c1=O (stereo unspecified)	Pf growth 96h inconclusive, Pf growth 48h inconclusive
CNC(=O)c1c(NC(=O)c2cccc(N3C(=O)CCC3=O)c2)sc2c1CCC2	none
